Measurements: PubChem BioAssay (Tox21)
Results filed as inconclusive are left out. Active and inactive are the calls of the source. Unless noted, the call rests on the fitted dose curve; in most records, active means well fitted curve in the direction sought with a large enough effect in the repeat runs; inconclusive means weak or mixed curves; inactive means no such curve, though single readings can be large; an effect the other way counts as inactive or inconclusive.

Experiments:
[1] = qHTS assay for small molecule agonists of the p53 signaling pathway (AID 651631; calls by dose curve; further: nearly all actives have a fitted effect of over 15% in size); settings: HCT-116 p53RE-bla reporter, beta-lactamase FRET ratio, 16 h; series mostly up to 73.3 µM
Summary of the method: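 Fluorescence intensity from cleaved LiveBLAzer B/G substrate (2 h, room temperature) served as the signal. Beforehand, HCT-116 reporter cells bearing p53 response elements were treated 16 h at 37 °C with DMSO-dissolved compounds.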

[2] = qHTS assay for small molecule agonists of the p53 signaling pathway - cell viability (AID 651633; calls by dose curve; further: nearly all actives have a fitted effect of over 30% in size); settings: p53RE-bla HCT-116 viability, ATP luminescence, 16 h; series mostly up to 83.3 µM
Summary of the method: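 p53RE-bla cells, seeded at 4,000 per well and rested 5 h at 37 C/5% CO2, received compounds in DMSO for 16 h at 37 C. CellTiter-Glo was then added, and luminescence was read after 30 min at room temperature to gauge cytotoxicity.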

[3] = qHTS assay for small molecules that induce genotoxicity in human embryonic kidney cells expressing luciferase-tagged ATAD5 - cell viability (AID 651634; calls by dose curve; further: nearly all actives have a fitted effect of over 25% in size); settings: HEK293T ATAD5-luc cells viability, CellTiter-Fluor, 15.5 h; series mostly up to 83.3 µM
Summary of the method: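 Fluorescence from CellTiter-Fluor, reporting protease activity within live cells, served as the viability read-out. HEK293T cells carrying luciferase-tagged ATAD5 had been treated with compound for 15.5 hr at 37C.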

[4] = qHTS assay for small molecule disruptors of the mitochondrial membrane potential (AID 720635); settings: HepG2 mitochondrial membrane potential, Mito-MPS dye ratio; series mostly up to 83.2 µM; further: potency means the concentration at half of the fitted maximal effect
Summary of the method: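 HepG2 cells (2,000/well) attached overnight at 37C, then took compound for 1 hr at 37C, 5% CO2. Mito-MPS dye was added for 30 min; fluorescence was read at 490/535 nm (monomers) and 540/590 nm (aggregates).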

[5] = qHTS assay to test for compound auto fluorescence at 590 nm (red) in HepG2 cells (AID 720674); settings: HepG2 autofluorescence, red 540/590 nm, 1 h; series mostly up to 91.3 µM
Summary of the method: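 Rose Bengal sodium served as the red fluorophore standard. HepG2 monolayers (overnight attachment, MEM with 10% FBS) were exposed to test compounds for 1 hr at 37 C and read at Ex 540/Em 590 nm.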

[6] = qHTS assay to test for compound auto fluorescence at 535 nm (green) in HepG2 cells (AID 720675); settings: green autofluorescence 485/535 nm, 1 h; series mostly up to 91.3 µM
[7] = qHTS assay to test for compound auto fluorescence at 460 nm (blue) in HEK293 cells (AID 720678); settings: blue autofluorescence 405/460 nm; series mostly up to 91.3 µM
Summary of the method: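 HEK293 cells (2,000/well, medium with 10% dialyzed FBS) attached 4-5 hr, then exposed to compound overnight at 37C, 5% CO2. Blue fluorescence read at 405/460 nm, with triamterene as reference fluorophore.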

[8] = qHTS assay to test for compound auto fluorescence at 590 nm (red) in HEK293 cells (AID 720679); settings: red autofluorescence 540/590 nm; series mostly up to 91.3 µM
Summary of the method: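 HEK293 cells (2,000/well, 10% dialyzed FBS) attached 4-5 hr, then dosed with compound or DMSO and incubated overnight at 37C, 5% CO2. Red fluorescence read at 540/590 nm, Rose Bengal sodium as reference fluorophore.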

[9] = qHTS assay for small molecule disruptors of the mitochondrial membrane potential - cell viability (AID 720634; calls by dose curve;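 further: human HepG2 liver cancer cells; nearly all actives have a fitted effect of over 20% in size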); settings: HepG2 viability, ATP luminescence (CellTiter-Glo), 1 h; series mostly up to 83.2 µM
Summary of the method: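 Cells: HepG2, 2,000/well, attached overnight. Compound 1 hr, 37 C/5% CO2. +m-MPI dye, +CellTiter-Glo 30 min RT. Readout: luminescence (ATP).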
On the % scale 0 is the no-effect control and ±100 the full control effect.

c1ccc(B(c2ccccc2)c2ccccc2)cc1
active: Potency [4] 61.1 µM
inactive: outcome [1] | outcome [2] | Potency [3] | outcome [5] | outcome [6] | outcome [7] | outcome [8]

O=S(=O)(O)c1ccc2c(N=Nc3ccc(S(=O)(=O)O)c4ccccc34)c(O)c(S(=O)(=O)O)cc2c1
inactive: outcome [1] | outcome [9] | outcome [5] | outcome [6] | outcome [7] | outcome [8]

c1ccc2c(CC3=NCCN3)cccc2c1
inactive: outcome [1] | outcome [2] | Potency [3] | outcome [9] | Potency [4] | outcome [5] | outcome [6] | outcome [7] | outcome [8]

Cc1ccnc(N)c1
inactive: outcome [1] | outcome [2] | Potency [3] | outcome [9] | Potency [4] | outcome [5] | outcome [6] | outcome [7] | outcome [8]

CC(C)OC(=O)OCOP(=O)(CO[C@H](C)Cn1cnc2c(N)ncnc21)OCOC(=O)OC(C)C
inactive: outcome [1] | outcome [2] | Potency [3] | Potency [4] | outcome [5] | outcome [6] | outcome [7] | outcome [8]

CCC(=O)CC
inactive: outcome [1] | outcome [2] | Potency [3] | outcome [9] | outcome [5] | outcome [6] | outcome [7] | outcome [8]

CC(=O)c1cc(C)oc1C
inactive: outcome [1] | outcome [2] | Potency [3] | outcome [9] | outcome [5] | outcome [6] | outcome [7] | outcome [8]

CN(C)CCCCl
inactive: outcome [1] | outcome [2] | Potency [3] | outcome [9] | Potency [4] | outcome [5] | outcome [6] | outcome [7] | outcome [8]

CCCCCCC1(C)CCC(=O)O1 (centres undefined)
inactive: outcome [1] | Potency [3] | outcome [5] | outcome [6] | outcome [7] | outcome [8]

O=C1c2ccccc2C(=O)c2cc(Cl)ccc21
inactive: activation [1] -4.52% [at 8.3 µM] | activity change, negative = cytotoxicity [2] -10.5% [at 8.08 µM] | activity, negative = cytotoxicity [3] 10.7% [at 8.08 µM] | activity change, negative = cytotoxicity [9] 3.06% [at 8.08 µM] | fluorescence, relative to Rose Bengal [5] -0.0283% [at 3.72 µM] | fluorescence, % of fluorescein control [6] -0.0348% [at 3.72 µM] | fluorescence, % of triamterene [7] -0.0543% [at 3.72 µM] | fluorescence, % of fluorescent control [8] -0.785% [at 3.72 µM]
